Assay outcomes (PubChem)
In the library only some 12% were active in any assay of this set; here they are far more common.
hDAT+cocaine: human DAT dopamine uptake with cocaine, either direction. AID 449768. 1.3% of 110,000 active. B-score at 10 µM. LLC-PK1 hDAT cells, [14C]-dopamine uptake with cocaine IC80; actives deviate in either direction;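 active means Z score or B-score, a plate-position-corrected score, falls beyond the plate's 99.7% confidence bounds, in either direction; inactive means both scores lie inside the 99.7% bounds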;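 further: scored against the spread of the other compound wells on the same plate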
PostGolgi yeast: growth inhibition of a yeast mutant, post-Golgi transport screen; post-Golgi transport phenotypic cell assay; AID 739; 0.9% of 98,000 active; inhibition, % at 10 µM;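 further: yeast cells grown in 1536-well plates; yeast grown about 18 h at 30C before absorbance read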
PostGolgi ctrl: yeast control strain growth, post-Golgi counter-screen; 5% of 98,000 active; AID 738; inhibition, % at 10 µM; efflux-deficient yeast background strain, growth absorbance A615, 16 h
Cav3 T inh: human Cav3.2 channel inhibition, primary screen | O95180 | Cav3.2-expressing cells, Fluo-4 calcium fluorescence FDSS; active compounds read low | B-score at 10 µM | 4% of 100,000 active | AID 449739;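 active means single-dose well whose peak fluorescence ratio is a statistical outlier from its plate by either plate-standardised score or position-corrected B-score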
D1 allo mod: allosterically modulates the human D1 dopamine receptor | HEK293 D1, CRE-luciferase, dopamine EC30 potentiation; actives deviate in either direction | B-score at 10 µM | 5.9% of 58,000 active;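 active means luminescence count or its row- and column-corrected plate score outside the 99.7% band of the plate's sample wells, on either side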
Target sequence (P21728 whole entry, looked up): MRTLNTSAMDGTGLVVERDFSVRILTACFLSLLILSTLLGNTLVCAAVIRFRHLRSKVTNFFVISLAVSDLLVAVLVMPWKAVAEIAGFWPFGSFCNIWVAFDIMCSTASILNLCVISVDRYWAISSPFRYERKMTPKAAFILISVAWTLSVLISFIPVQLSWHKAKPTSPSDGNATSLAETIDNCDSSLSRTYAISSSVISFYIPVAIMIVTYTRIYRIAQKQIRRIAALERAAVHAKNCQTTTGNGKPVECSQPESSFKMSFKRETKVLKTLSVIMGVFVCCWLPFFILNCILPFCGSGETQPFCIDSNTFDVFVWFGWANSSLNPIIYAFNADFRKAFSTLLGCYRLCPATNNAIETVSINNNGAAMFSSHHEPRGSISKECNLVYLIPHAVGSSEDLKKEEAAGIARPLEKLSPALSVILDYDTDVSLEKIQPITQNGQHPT
PLAP act: activates human placental alkaline phosphatase; purified PLAP enzyme, luminescent substrate read-out; active compounds read high; activation fold at 20 µM; 1.2% of 96,000 active; in the data active means activation fold above about 2
* marks the source's active call; other numbers are inactive results; / = no result given. Unless noted, no stated cut-off is given here; in the data, active means inhibition above about 30%; inactive means the rest.

SMILES	hDAT+cocaine	PostGolgi yeast	PostGolgi ctrl	Cav3 T inh	D1 allo mod	PLAP act
O=c1c2c3c(sc2ncn1/N=C/c1ccc([N+](=O)[O-])o1)CCCC3	-0.2	105*	60*	0.085	/	1
COc1cccc(C2C(C(=O)c3sc(C)nc3C)=C(O)C(=O)N2CCN(C)C)c1OC (stereo not drawn)	/	/	/	/	/	0.9
Cn1c(=O)[nH]c(=O)c2c1nc(NCCCO)n2CCCc1ccccc1	0.022	14	-2	-0.2	-0.22	0.9
Cc1nn(C)c(C)c1S(=O)(=O)N1CCC(C(=O)NC2CCCCC2)CC1	-0.018	6	-8	0.2	0.49	0.9
c1ccc(-n2ncc3c(NCc4cccs4)ncnc32)cc1	1.1	-12	2	-0.29	-2.7	0.8
O=C(CSc1ccc(F)cc1)N1CCC(c2nc3ccccc3s2)CC1	/	5	20	/	/	1.3
c1ccc2c(c1)CCN(c1nc3cc4c(cc3s1)OCCO4)C2	0.87	-6	11	-0.071	-6.1*	0.9
C=CC[C@]12CC=CC(=O)[C@@]1(O)O[C@H](c1ccc(OC)c(OC)c1)[C@H]2C	0.2	/	/	0.15	/	/
Cc1cc(C(=O)OCC(=O)NCCC(C)C)c2ccccc2n1	0.46	-5	5	-0.029	/	1.1
CCn1c(=S)sc2c(=O)[nH]c(C)nc21	-9*	7	10	0.84	/	1
CC1(C)CC2(CCO1)CNC(=O)O2 (stereo not drawn)	0.084	5	23	0.77	0.29	1.1
COc1ccc(-c2c(C)nn(-c3ccccc3)c2N)cc1OC	1.4	/	/	1	/	/
CCOC(=O)C1CCN(C(=O)C2CC(=O)N(c3ccc(C)cc3)C2)CC1 (stereo not drawn)	-0.56	-1	25	0.15	0.018	0.9
CCCc1nc2ccccc2c(C(=O)OCC(=O)NCc2ccco2)c1CC	0.99	7	16	-2	/	0.7
O=C(NC(NC(=S)Nc1cccc(Cl)c1)C(Cl)(Cl)Cl)OCc1ccccc1 (stereo not drawn)	0.59	-4	12	0.035	/	0.9
Cc1c(C(=O)Nc2ccccc2-c2ccccc2)cccc1[N+](=O)[O-]	1.6	5	12	-0.95	/	1
Brc1ccc(CSc2nnc(-c3cnccn3)n2Cc2ccco2)cc1	/	7	38*	/	0.4	1.3
Cc1ccc(C(C(=O)NCCc2ccccc2)N(C(=O)c2csnn2)C2CC2)o1 (stereo not drawn)	-0.87	-9	1	1.6	-0.047	1.3
O=[N+]([O-])/C=C/c1cn(Cc2ccc(F)cc2)c2ccccc12	0.18	36*	80*	-0.0051	/	1
Cc1sc2ncnc(Oc3ccc(-n4ccnc4)cc3)c2c1C	2.5*	5	20	-2.2	/	1.6
Cc1ccc(C(=O)CC2(O)C(=O)N(CCc3ccccc3)c3ccc(Br)cc32)o1 (stereo not drawn)	0.0018	31*	19	-7.1*	0.29	1.5
COc1ccccc1OCC(=O)N/N=C1/SCC(=O)N1Cc1ccccc1	0.9	-10	9	1.1	/	1
O=c1c2ccccc2c(-c2ccc(Cl)cc2)nn1-c1ccccc1	1.6	6	40*	/	/	0.9
CCOc1cc(-c2nc3ccccn3c2NCC2CCCO2)ccc1O (stereo not drawn)	1.1	7	3	-1.1	-4.1*	0.8
CCn1c(Cn2nnc(-c3ccccc3)n2)nnc1SCc1ccc(Cl)c(Cl)c1	0.83	2	46*	-4.2	/	1.4
SMILES	hDAT+cocaine	PostGolgi yeast	PostGolgi ctrl	Cav3 T inh	D1 allo mod	PLAP act
CC(C)N(C(=O)c1ccccc1-c1ccccc1)C(C)C	-0.2	-6	15	-4.6*	/	1
COc1cc2c3nnc(-c4ccc(F)cc4)c-3cn(Cc3ccc(C)cc3)c2cc1OC	-1.5	-12	7	-5.8*	/	1.1
Cc1ccc2[nH]c(=O)c(CN(CCc3ccccc3)Cc3nnnn3CC3CCCO3)cc2c1 (stereo not drawn)	0.84	1	10	-3.6*	-0.016	/
Cc1ccc(NC(C#N)c2ccccc2OCc2ccccc2)cc1 (stereo not drawn)	/	-2	2	/	/	1
COc1ccc(OCc2nnc(SCC(=O)N3c4ccccc4Sc4ccc(Cl)cc43)o2)cc1	-0.82	-1	7	-4.4*	/	1
Cc1nn(Cc2c(Cl)cccc2Cl)c(C)c1N	-0.039	/	/	0.6	/	/
O=C(Cc1ccccc1)Nc1ccccc1C(=O)O	1.7	-4	-5	-0.33	/	1.3
COc1ccc(N2CCN(c3nc(Nc4ccc(F)cc4)nc(OC)n3)CC2)cc1	0.34	-4	-10	-0.11	/	1
Cc1noc(C)c1COC(=O)c1cccnc1SCC(=O)Nc1ccc2c(c1)OCO2	0.42	4	16	-3.6	2	0.8
N#Cc1ccccc1NC(=O)CSc1nnc(-c2ccc(F)cc2)n1-c1ccccc1	/	5	15	/	/	1.5
COC(=O)c1sccc1NC(=O)c1c(C)noc1C	-0.24	1	2	-0.7	1.3	0.9
Cc1ccc(S(=O)(=O)N(CC(O)CN2C(=O)NC(C)(C)C2=O)c2ccccc2)cc1 (stereo not drawn)	0.38	-3	1	-0.82	/	1.1
N#CCOc1nc(N2CCCC2)nc(N2CCCC2)n1	-0.98	8	-10	0.12	/	1.3
CCOC(=O)c1c(C)[nH]c(NC(=O)N2CCOCC2)c1C	-0.26	3	1	0.35	-0.12	1.2
O=C1CN2C(=Nc3ccc(Cl)cc3C2c2ccccc2)CN1 (stereo not drawn)	-1.8	12	2	0.97	-0.13	1.4
Cc1ccc(-c2cc(C(=O)N3CCCC3)no2)cc1	1.7	-1	-2	-0.55	-5.2*	1.1
CC(=O)NCCn1c(SCC#N)nc2ccccc2c1=O	-1.1	-5	4	0.41	-0.15	1
OC(Cn1ccnc1)c1ccc(Cl)cc1Cl (stereo not drawn)	-0.57	76*	24	0.21	-0.031	0.8
Cc1ccc(C(=O)NCCc2csc(C)n2)cc1	2.6*	2	/	0.32	/	1
CCSc1nnc(NC(=O)c2ccc3ccccc3n2)s1	0.59	13	33*	-0.92	/	1.1
Cc1cccc(/C=N/NC(=O)C(C)Nc2cccc3ccccc23)n1 (stereo not drawn)	2.5*	-7	9	0.021	/	/
O=C(CSc1nnc(-c2csc3c2CCCC3)o1)Nc1ccccc1	0.083	2	3	-0.25	-2.3*	2*
CCc1ccc(-c2nc(CN3CCC(C(=O)N4CCN(c5ccccc5)CC4)CC3)c(C)o2)cc1	0.88	22	17	-4	1.4	1.8
CCCC1S/C(=N/N=C/c2ccc(OC)cc2)N(Cc2ccc(OC)cc2)C1=O (stereo not drawn)	0.015	-7	1	-3.7*	/	0.8
C/C(=N\NC(=O)CC1N=C(Cc2ccccc2)NNC1=O)c1ccccc1 (stereo not drawn)	1.1	-23	-2	0.75	/	1
COc1ccc(CCCc2nnc(SCC(=O)Nc3ncc(C)s3)o2)cc1	0.81	0	43*	-1.3	-0.1	1
